Experimental data taken from PubChem BioAssay AID624111 (Johns Hopkins Ion Channel Center, 2012).
Among all 4,000 compounds or so, about 60 (2%) were called active.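 How the source made its calls: active means duplicate-averaged calcium fluorescence ratio at least three times the standard deviation of buffer wells, a nonspecific response in parental cells; inactive means the rest.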 Only a selection was taken, and actives are over-represented in it overall.

Assay: nonspecific calcium signal in parental HEK293, confirmation, counter-screen for MrgX1 antagonist project, parental HEK293 cells, Fluo-4 calcium flux (AID 624111)
Settings: parental HEK293, Fluo-4 calcium fluorescence, FDSS; at 10 µM

| Compound | fluorescence ratio F(max-min)/F0 |
| --- | --- |
| C(=N\n1cnnc1)/c1cccnc1 | inactive |
| CCS(=O)(=O)c1ccc2c(c1)N(S(=O)(=O)c1ccccc1)CC(C(=O)O)O2 (configuration not stated) | inactive |
| O=C(c1cccc(S(=O)(=O)Nc2ccccc2Cl)c1)N1CCN(C(=O)c2ccco2)CC1 | inactive |
| COCc1nnc(NC(=O)c2ccc3c(c2)OCO3)s1 | inactive |
| Cc1c(C)c2c(OCC(=O)N[C@@H](C(=O)O)c3ccccc3)cc3c(c2oc1=O)CCC(C)(C)O3 | inactive |
| Cc1ccc(-n2cnc3ncnc(-c4ccccc4)c32)cc1 | inactive |
| O=C(COC(=O)c1ccc(NS(=O)(=O)c2cccs2)cc1O)Nc1ccc(F)cc1 | inactive |
| CCCc1cc(=S)n2c([nH]c3ccccc32)c1C#N | inactive |
| O=C(C1CCN(S(=O)(=O)c2cnc[nH]2)CC1)N1CCN(Cc2ccc3c(c2)OCO3)CC1 | inactive |
| CCOC1CCCCC1NS(=O)(=O)c1ccc(Cl)cc1 (configuration not stated) | inactive |
| CCCCC(=O)NNC(=S)NC(=O)C(c1ccccc1)c1ccccc1 | inactive |
| O=C(NC1CCCCC1)C1c2ccccc2C(=O)N1Cc1ccco1 (configuration not stated) | inactive |
| COc1cc(C)c(C)cc1S(=O)(=O)N1CCCc2ccccc21 | inactive |
| Cc1ccc(NC2(C#N)C(=O)Nc3ccccc32)cc1 (configuration not stated) | inactive |
| CCOc1ccccc1C1CC(c2ccc(Cl)cc2)Nc2nc(N)nn21 (configuration not stated) | inactive |
| CC(C)(C)n1c(=O)[nH]c2c(c1=O)CCC2 | inactive |
| O=C(CSc1c2c(nc3ccc(Cl)cc13)CCCC2)NCc1ccco1 | inactive |
| COCCNC(=O)C1CCN(S(=O)(=O)c2ccc3c(c2)OCCO3)CC1 | inactive |
| CC(=O)N(C1=C(Cl)C(=O)c2ccccc2C1=O)c1ccc(C(=O)O)cc1 | inactive |
| Cc1nc(N2CCN(c3ccccn3)CC2)c2c(C)c(C(=O)Nc3ccc(F)c(Cl)c3)sc2n1 | inactive |
| COc1ccc(-c2cc(C(F)(F)F)nc(S(C)(=O)=O)n2)cc1OC | inactive |
| Cc1ccc(OC(=O)c2cc3ccccc3o2)cc1 | inactive |
| CCOC(=O)Cc1csc(SCc2cc(=O)oc3cc(O)ccc23)n1 | inactive |

| Compound | fluorescence ratio F(max-min)/F0 |
| --- | --- |
| CCOC(=O)C1=C(O)CSC1=Nc1cccc(Cl)c1 | inactive |
| COc1ccc(S(=O)(=O)N2CCOCC2)c(C)c1C | inactive |
| COC(=O)c1ccc(COC(=O)C2CCN(S(=O)(=O)c3c(Cl)cccc3Cl)CC2)o1 | inactive |
| OCc1ccc(OCCCOc2cccc3cccnc23)cc1 | inactive |
| CC(=O)N(C)c1ccc(NC(=O)C(F)(F)F)cc1 | inactive |
| COc1cccc(CCNC(=O)COc2cccc3c2OC(C)(C)C3)c1 | inactive |
| CC(C)CC(=O)N/C(N)=N/c1nc2ccccc2s1 | inactive |
| COc1ccc(C(=O)NC(=S)NNC(=O)CCc2ccccc2)cc1 | inactive |
| N#CC1=C(N)Oc2c(sc3ccccc23)C1c1ccco1 (configuration not stated) | 0.504 (active) |
| CCN(CC)c1ccc2oc(=O)c(C)nc2c1 | 0.549 (active) |
| O=C(Nc1ccccc1N1CCCCC1)c1ccc2nccnc2c1 | inactive |
| Cc1ccc2nc(-c3ccc(NC(=O)CN(C)S(=O)(=O)c4ccccc4)cc3)sc2c1 | inactive |
| CCOC(=O)N1CCN(C(=O)COCc2cc(-c3ccc4c(c3)OCO4)on2)CC1 | inactive |
| Clc1ccc(C=NC23CN4CN(CN(C4)C2)C3)cc1 | inactive |
| Cc1cc(C)n(CCNC(=O)CC2C(=O)NCCN2Cc2ccc(C)o2)n1 (configuration not stated) | inactive |
| COC(=O)Cn1c(O)c(N=NC(=O)OC)c2ccccc21 | inactive |
| Cc1ccc2nc(-c3ccc(NC(=O)c4cccnc4)cc3)oc2c1 | inactive |
| CCC(C)Sc1nc(C)nc2c1c(=O)n(C)c(=O)n2C (configuration not stated) | inactive |
| CCOC(=O)c1[nH]c2ccc(C)cc2c1N=C(C)N(C)C | inactive |
| CCOC(=O)c1cn(Cc2cccc(C)c2)nn1 | inactive |
| O=C1CCCc2c1nc(-c1cccc(Cl)c1)n2O | inactive |
| CCN(CC)c1ccc(C2C3CCCCC3(O)CCN2CC(=O)Nc2ccccc2)cc1 (configuration not stated) | inactive |
| CC(C)NC(=S)Nc1cccc2cnccc12 | inactive |

| Compound | fluorescence ratio F(max-min)/F0 |
| --- | --- |
| COc1ccc(Nc2nc(-c3cccnc3)nc3ccccc23)cn1 | inactive |
| COc1cc(CCC(=O)Nc2ccncc2Cl)cc(OC)c1OC | inactive |
| O=C(CC(O)(C(F)(F)F)C(F)(F)F)Nc1ccc(Cl)c(Cl)c1 | inactive |
| COC(=O)c1ccc(C2C3=C(Nc4nnnn42)c2ccccc2OC3)cc1 (configuration not stated) | inactive |
| Cc1ccc(-n2[nH]c(C)c(/C=N/N3C(=O)c4cccc5cccc(c45)C3=O)c2=O)cc1 | inactive |
| COc1ccccc1Oc1nc(-c2cccnc2)nc2ccccc12 | inactive |
| Cc1cc2ncn(CCCCOc3ccccc3)c2cc1C | inactive |
| COc1ccccc1N(CC(=O)N1CCCCC1)S(=O)(=O)c1ccccc1 | inactive |
| CC(C)CNc1ncnc2c1cnn2Cc1ccc(Cl)cc1 | inactive |
| Cc1nn(C(=O)c2ccoc2C)c(N)c1-c1ccccc1 | inactive |
| O=C(c1cccs1)C1C(c2ccc(Br)cc2)NC(=S)NC1(O)C(F)(F)F (configuration not stated) | inactive |
| C=CCNC(=O)c1cc(-c2ccccc2O)on1 | inactive |
| O=C(Nc1nc2c(F)cc(F)cc2s1)C1COc2ccccc2O1 (configuration not stated) | inactive |
| CCOC(=O)C1=C(O)/C(=C/c2cc(C)n(-c3ccccc3)c2C)N=C1C | inactive |
| CN(C)CCn1c(=S)[nH]c2ccc(Cl)cc2c1=O | inactive |
| COc1cccc(CNC(=O)C2CCN(S(=O)(=O)c3cccc4cccnc34)CC2)c1 | inactive |
| CCCCC(=O)Nc1ccc2c(c1)C(=O)NC2=O | inactive |
| CCOC(=O)CNC(=O)CSc1nc2cccnc2n1CC | inactive |
| O=C1Cc2ccccc2Sc2ccc(Cl)cc21 | inactive |
| COc1ccc(C(=O)NC(=S)NC2CCCCC2)cc1 | inactive |
| Cc1c(C(=O)N2CCCc3ccccc32)sc2nc(-c3ccccc3)cn12 | inactive |
| O=C(Nc1ccccc1)c1nnsc1S(=O)(=O)c1ccc(Cl)cc1 | inactive |
| CCc1cc(=O)oc2cc(C)cc(OCC(=O)N3CCC[C@@H]3C(=O)O)c12 | inactive |

| Compound | fluorescence ratio F(max-min)/F0 |
| --- | --- |
| O=C(O)CSC(NC(=O)c1cccnc1)(C(F)(F)F)C(F)(F)F | inactive |
| COC(=O)c1c(NC(=O)CN(c2ccc(C)c(C)c2)S(C)(=O)=O)sc2c1CCCC2 | inactive |
| Cc1[nH][nH]c(=O)c1C(c1ccc(-c2ccc(Cl)cc2)o1)c1c(C)[nH][nH]c1=O | inactive |
| Cc1ccc2nc(Nc3ccccc3)cc(C)c2c1 | inactive |
| C=CCSc1nc(Cc2ccc(Cl)cc2)nc2ccccc12 | inactive |
| COCC(C)NC(=O)c1ccc(Cl)c(Cl)c1 (configuration not stated) | inactive |
| CCc1ccc(N(CC(=O)Nc2sc3c(c2C(=O)OC)CCCC3)S(C)(=O)=O)cc1 | inactive |
| Cc1cc(=O)oc2cc(NC(=O)C3CC(=O)N(Cc4ccccc4)C3)ccc12 (configuration not stated) | inactive |
| O=C(CSc1nncn1-c1cccnc1)N1CCOCC1 | inactive |
| COc1ccc2c(c1)OC(O)(C(F)(F)C(F)F)CC2=O (configuration not stated) | inactive |
| CCOc1ccc(NC(=O)CCNC(=O)c2ccc(Br)cc2)cc1 | inactive |
| O=C(Nc1ccc(Cl)cc1)Nc1ccc(Oc2cccnc2)nc1 | inactive |
| O=C1C(=O)N(CC2COc3ccccc3O2)c2ccccc21 (configuration not stated) | inactive |
| CC1(C(=O)O)CCC(C(=O)Nc2ccc(Cl)c(Cl)c2)C1(C)C (configuration not stated) | inactive |
| O=c1cc(CSc2ccccn2)nc(N2CCN(c3ccccc3)CC2)[nH]1 | inactive |
| Cc1nccn1CCC1CCCCN1C(=O)CCc1nnc(-c2ccsc2)o1 (configuration not stated) | inactive |
| Cc1ccc(Nc2nc(-c3ccc(O)cc3O)cs2)nc1 | inactive |
| COC(=O)c1c(NC(=O)c2c(Cl)cnn2C)sc(C)c1C | inactive |
| COc1ccc(C2SCCN2S(=O)(=O)c2ccccc2)cc1OC (configuration not stated) | inactive |
| Cc1nc2ccccc2cc1OCc1ccc(F)cc1 | inactive |
| COc1ccc(Cc2nc(-c3ccccn3)no2)cc1OC | inactive |
| C=CCNC(=O)c1csc(-c2ccccc2)n1 | inactive |
| Fc1cccc(Cl)c1COc1ccc(-c2nnco2)cc1 | inactive |

| Compound | fluorescence ratio F(max-min)/F0 |
| --- | --- |
| O=C(CSc1ncccn1)NC(=O)NCc1ccccc1 | inactive |
| Cc1ccnc(NC(=O)C(C)N2C(=O)c3ccccc3C2=O)c1 (configuration not stated) | inactive |
| CC(=O)Nc1ccc(OC(=O)COc2ccc(Br)cc2)cc1 | inactive |
| COc1ccc(C(=O)NC(=S)NNC(=O)c2c(-c3ccccc3)noc2C)cc1 | inactive |
| CCNC(=O)c1c(O)c2cccc3c2n(c1=O)CC3 | inactive |
| N=C(N)SCc1cccc2ccccc12 | inactive |
| CC(=O)N1c2ccc(S(=O)(=O)N3CCCC(C(=O)Nc4cccc(Cl)c4)C3)cc2CC1C (configuration not stated) | inactive |
| O=C(COc1ccc(Cl)cc1)NC(=S)Nc1ccccc1N1CCOCC1 | inactive |
| Cc1ccc(-c2nn(C(C)(C)C)c3ncnc(N)c23)cc1 | inactive |
| Nc1cc(OC(=O)c2ccccc2Br)nn1S(=O)(=O)c1ccccc1 | inactive |
| COc1ccc(-n2c(SCC(=O)NCc3ccco3)nnc2-c2c[nH]c3ccccc23)cc1 | inactive |
| Nc1ccc(Oc2ccc(Cl)cc2)cc1 | inactive |
| CC(C)(C)Nc1c(-c2cccs2)nc2ccccn12 | inactive |
| CCOC(=O)Nc1ccc2c(c1)N(C(=O)CCN1CCN(CCO)CC1)c1ccccc1CC2 | inactive |
| CC(C)CC(=O)NC(=S)NNC(=O)c1cccc([N+](=O)[O-])c1 | inactive |
| Cc1nn(-c2ccccc2)c(C)c1NC(=O)COc1ccc(Cl)cc1Cl | inactive |
| COc1ccc(OC)c(C(=O)c2ccc(Cl)cc2)c1 | inactive |
| Cc1ccc(C(C(=O)NC2CCCCC2)N(C(=O)c2csnn2)C2CC2)o1 (configuration not stated) | inactive |
| CCOc1ccc(C2=CC(c3ccccc3)n3ncnc3N2)cc1 (configuration not stated) | inactive |
| CN(c1cccc(NC(=O)Nc2ccc(Cl)cc2)c1)S(C)(=O)=O | inactive |
